From the supplement of paper PMC9844399 come the findings set out here.

Structures can show the parent of a compound that is named as a salt.
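Also: Hoechst-stained nuclei counted by automated confocal imaging of four fields per well in 384-well plates, with the robust Z-score based on the per-plate DMSO median and robust SD.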

The test system of the assay is HeLa. The assay can be described thus: nuclear count per well, robust Z-score vs DMSO; higher = more cells (less toxicity). The conditions noted are these: 10 µM; 6 h.
With `CCCCCC(O)C=CC1C(O)CC(O)C1CC=CCCCC(=O)O` (stereo not drawn) [8-epi-Prostaglandin F2a], the “nuclear count per well” value was 0.282.

In the case of `CN(C)C(=N)NC(=N)N`, the “nuclear count per well” value is 0.367.

On to `Cc1ccc(Nc2nccc(N(C)c3ccc4c(C)n(C)nc4c3)n2)cc1S(N)(=O)=O`, for which the “nuclear count per well” value is -0.0602.

As for `COc1ccc2c(c1)c(CC(=O)N1CCOCC1)c(C)n2C(=O)c1ccc(Cl)cc1`, the “nuclear count per well” value is 0.166.

For the molecule `CCCCC[C@H](O)/C=C/[C@H]1C=CC(=O)[C@@H]1CCCCCCC(=O)O` [Prostaglandin A1], the “nuclear count per well” value was -0.218.

Regarding `CC[C@@]1(O)C(=O)OCc2c1cc1n(c2=O)Cc2cc3cc(O)ccc3nc2-1` [10-hydroxycamptothecin], the “nuclear count per well” value is -4.73.

For the molecule `CC1(C)S[C@@H]2[C@H](NC(=O)[C@H](N)c3ccc(O)cc3)C(=O)N2[C@H]1C(=O)O` [Amoxicillin], the “nuclear count per well” value was -0.996.

For `NC(=O)c1cnccn1` [Pyrazinamide], the “nuclear count per well” value came out at 0.289.

For `C=C(C)[C@@H]1CC[C@]2(C(=O)O)CC[C@]3(C)[C@H](CC[C@@H]4[C@@]5(C)CC[C@H](O)C(C)(C)[C@@H]5CC[C@]43C)[C@@H]12` [Betulinic acid], the “nuclear count per well” value was -0.148.

With `CC[C@H]1OC(=O)[C@H](C)[C@@H](O[C@H]2C[C@@](C)(OC)[C@@H](O)[C@H](C)O2)[C@H](C)[C@@H](O[C@@H]2O[C@H](C)C[C@H](N(C)C)[C@H]2O)[C@](C)(O)C[C@@H](C)C(=O)[C@H](C)[C@@H](O)[C@]1(C)O` [Erythromycin], the “nuclear count per well” value is 0.151.

In the case of `COc1cc2ncnc(Nc3ccc(F)c(Cl)c3)c2cc1OCCCN1CCOCC1` [Gefitinib], the “nuclear count per well” value was -1.31.

Take `CO[C@H]1C[C@@H]2CC[C@@H](C)[C@@](O)(O2)C(=O)C(=O)N2CCCC[C@H]2C(=O)O[C@H]([C@H](C)C[C@@H]2CC[C@@H](O)[C@H](OC)C2)CC(=O)[C@H](C)/C=C(\C)[C@@H](O)[C@@H](OC)C(=O)[C@H](C)C[C@H](C)/C=C/C=C/C=C/1C` [Rapamycin]: the “nuclear count per well” value came out at 1.56.

Take `CCOC(=O)C1=C[C@@H](OC(CC)CC)[C@H](NC(C)=O)[C@@H](N)C1` [Oseltamivir Phosphate]: the “nuclear count per well” value is -0.617.

Consider `CO[C@H]1C[C@@H]2CC[C@@H](C)[C@@](O)(O2)C(=O)C(=O)N2CCCC[C@H]2C(=O)O[C@H]([C@H](C)C[C@@H]2CC[C@@H](OC(=O)C(C)(CO)CO)[C@H](OC)C2)CC(=O)[C@H](C)/C=C(\C)[C@@H](O)[C@@H](OC)C(=O)[C@H](C)C[C@H](C)/C=C/C=C/C=C/1C` [Temsirolimus], for which the “nuclear count per well” value worked out at 0.576.

Consider `Cc1cn[nH]c1` [Fomepizole], for which the “nuclear count per well” value was determined as 0.665.

Consider `OC[C@@H](O)[C@@H](O)[C@H](O)[C@H](O)CO` [Mannitol], for which the “nuclear count per well” value was -0.686.

Regarding `Clc1ccc2nsnc2c1NC1=NCCN1`, the “nuclear count per well” value is 0.891.

Consider `CCCCCCCCCCCCCCC[C@@H](O)[C@@H](N)CO` [Dihydrosphingosine], for which the “nuclear count per well” value was 0.706.

Turning to `CN(C)CC[C@@H](c1ccc(Cl)cc1)c1ccccn1` [Dexchlorpheniramine Maleate], the “nuclear count per well” value was -0.216.

`O=c1oc2ccccc2c(O)c1Cc1c(O)c2ccccc2oc1=O` [Dicumarol]: the “nuclear count per well” value amounted to 0.274.

For `CCN(CC)C(=S)SSC(=S)N(CC)CC` [Disulfiram], the “nuclear count per well” value was determined as 0.329.

For `CCCCC[C@H](O)/C=C/[C@@H]1[C@@H](CC(=O)CCCCC(=O)O)[C@@H](O)C[C@H]1O` [6-Keto-prostaglandin F1a], the “nuclear count per well” value was -0.959.

As to `Cc1ccc(N(CC2=NCCN2)c2cccc(O)c2)cc1` [Phentolamine mesylate], the “nuclear count per well” value is 0.0958.

Regarding `CC(C)=CCC/C(C)=C/CC/C(C)=C/CSCC(=O)O` [Farnesylthioacetic acid], the “nuclear count per well” value is -0.812.

Turning to `Cc1ccc(S(=O)(=O)NC(=O)NN2CCCCCC2)cc1` [Tolazamide], the “nuclear count per well” value was -0.274.

For the molecule `CCCCC[C@H](O)/C=C/C1=C(CCCCCCC(=O)O)C(=O)CC1` [Prostaglandin B1], the “nuclear count per well” value came to 1.38.

For the molecule `N=C(N)c1ccc(OCCCCCOc2ccc(C(=N)N)cc2)cc1` [Pentamidine Isethionate], the “nuclear count per well” value is -0.511.

For the molecule `O=C(O)C[C@H](O)C[C@H](O)/C=C/c1c(C2CC2)nc2ccccc2c1-c1ccc(F)cc1` [Pitavastatin Calcium], the “nuclear count per well” value was -0.666.

Take `CN1CCC[C@@H]1CCO[C@](C)(c1ccccc1)c1ccc(Cl)cc1` [Clemastine fumarate]: the “nuclear count per well” value turned out to be 0.147.

For the molecule `Oc1ccc(C2CNCCc3c2cc(O)c(O)c3Cl)cc1` (stereo unspecified) [Fenoldopam Mesylate], the “nuclear count per well” value was -1.24.

For the molecule `Cc1c(C(=O)Nc2ccc(N3C[C@@H](C)O[C@@H](C)C3)nc2)cccc1-c1ccc(OC(F)(F)F)cc1`, the “nuclear count per well” value worked out at 0.565.
